Experimental data from PubChem BioAssay (NCI).
The panel holds about 83,000 compounds, 20% with a hit somewhere; the sample as a whole holds those more often.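 For each line, cells grew in 96-well plates with the test compound present at a single concentration for 48 hours.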 Unmarked numbers belong to inactive results. The source made the active and inactive calls. Rule for the calls: active = growth percent below 10; inactive = the rest.

Assays:
Assay in all cases: NCI-60 one-dose screen, 48 h (100 = growth as untreated, 0 = no growth, -100 = all killed)
Conditions in all cases: 10 µM unless noted
[1] = tested on: NCI-H23 lung
[2] = tested on: NCI-H322M lung
[3] = tested on: HOP-62 NSCLC
[4] = tested on: NCI-H460 lung
[5] = tested on: HOP-92 NSCLC
[6] = tested on: NCI-H522 lung
[7] = tested on: A549/ATCC NSCLC
[8] = tested on: 786-0 renal
[9] = tested on: COLO 205 colon
[10] = tested on: DU-145 prostate
[11] = tested on: K-562 leukemia
[12] = tested on: MALME-3M melanoma
[13] = tested on: MDA-MB-231 breast
[14] = tested on: RXF 393 renal
[15] = tested on: SF-268 CNS
[16] = tested on: SF-295 CNS
[17] = tested on: SF-539 CNS
[18] = tested on: UACC-257 melanoma
[19] = tested on: M14 melanoma
[20] = tested on: HCT-15 colon

SMILES	growth [1]	growth [2]	growth [3]	growth [4]	growth [5]	growth [6]	growth [7]	growth [8]	growth [9]	growth [10]	growth [11]	growth [12]	growth [13]	growth [14]	growth [15]	growth [16]	growth [17]	growth [18]	growth [19]	growth [20]
O=C(c1nc2ccccc2[nH]1)C1C(c2cccc([N+](=O)[O-])c2)C2CC3CCCCC3N2[C@@]12C(=O)Nc1cc(Cl)ccc12 (stereo not given in full)	37.3%	42.2%	48.1%	9.08% (active)	16.9%	52.4%	17.8%	25.6%	12.6%	27%	24.2%	29.3%	18.6%	-52.5% (active)	39.9%	24.8%	48.4%	43.5%	21.5%	20.9%
O=C1/C(=C\c2ccc[nH]2)c2ccccc2N1c1ccccc1	87.9%	91.7%	106%	95.8%	96%	75.5%	96%	98.1%	108%	112%	90.9%	103%	84.4%	105%	101%	104%	94%	110%	109%	82.7%
CN(C)c1ccc(N=Cc2ccc(N3CCOCC3)cc2)cc1	68.5%	106%	87.3%	92.3%	100%	42.4%	73.7%	101%	3.73% (active)	99.6%	56.6%	81.8%	48.2%	130%	84.7%	83.3%	31.6%	84.8%	71.2%	77.3%
CC(C)c1ccc(S(=O)(=O)NC(=O)NC2CCCC2)cc1	101%	98%	100%	104%	107%	97.2%	87.7%	103%	108%	107%	103%	97.1%	102%	115%	101%	97.7%	96.1%	95.7%	-52.9% (active)	97.3%
COc1ccc(/C=C2\CCC/C(=C\c3ccc(OC)c(OC)c3)C2=O)cc1OC	21.6%	45.4%	28.5%	-46.5% (active)	106%	-14% (active)	13.8%	0.0865% (active)	22.6%	-33.9% (active)	10.6%	42.3%	15%	-32.5% (active)	30.5%	1.26% (active)	13.1%	14%	-2.63% (active)	-8.77% (active)
COc1ccccc1N1C(=N)S/C(=C\c2ccc(OCc3ccccc3F)cc2)C1=O	79.8%	81.6%	98.8%	77.4%	81.1%	65.7%	80.3%	87.9%	112%	102%	62.2%	118%	51.4%	65.8%	82%	95.1%	106%	90.9%	70.7%	81.3%
CC(C)C[C@H](C(=O)N[C@@H](C)C(N)=O)N1CC=CCN(O)S1(=O)=O	110% [5 µM]	135% [5 µM]	102% [5 µM]	112% [5 µM]	116% [5 µM]	91.7% [5 µM]	102% [5 µM]	105% [5 µM]	105% [5 µM]	128% [5 µM]	117% [5 µM]	148% [5 µM]	98.3% [5 µM]	119% [5 µM]	108% [5 µM]	128% [5 µM]	104% [5 µM]	85.6% [5 µM]	108% [5 µM]	102% [5 µM]
COc1ccc(Cn2c(Br)c3c(c2Br)-c2nc(NC(=O)c4ccc(OC)cc4)sc2CC3)cc1	81.3%	56.4%	68.6%	77.4%	50.6%	72%	79.7%	61.8%	103%	78%	79.2%	4.4% (active)	52.6%	57%	72%	57.7%	52.1%	78.5%	80.4%	92.8%
Cc1c(-c2csc(-n3nc(C(F)(F)F)cc3C(F)(F)F)n2)no[n+]1[O-]	98.4%	98.8%	100%	98.9%	96.3%	87.4%	95.3%	97.5%	112%	105%	93.1%	96.8%	96.5%	101%	96.1%	93.9%	99.1%	98.5%	90.2%	95.4%
O=C1Nc2ccccc2/C1=C/c1cccs1	92.5%	84.6%	83.5%	92.5%	75.3%	95.2%	95.2%	94.1%	107%	103%	114%	93.6%	94.5%	97.9%	94.1%	101%	86.7%	100%	97.3%	78.8%
CC1=C(C(=O)OCC2CCN(C(=O)OC(C)(C)C)CC2)[C@H](c2cccc(C#N)c2)C2=C(CC(C)(C)CC2=O)N1	65.7%	68.4%	70.3%	12.8%	86.3%	8.74% (active)	46.1%	62.8%	50.9%	52.5%	24.3%	66.1%	59.7%	83.2%	52.5%	40.5%	48%	70%	50.4%	23.7%
CC(=S)NC(=O)C(=O)/C=C1/NC(=O)C(=O)S1	97.4%	105%	100%	107%	96.5%	105%	111%	103%	124%	111%	110%	107%	103%	110%	100%	101%	102%	108%	106%	102%
OC(CNC1CCCCC1)Cn1c2ccc(I)cc2c2cc(I)ccc21 (stereo not given)	76.6%	75.8%	74.4%	70.1%	-0.53% (active)	67.5%	75%	77.7%	104%	101%	54.4%	68.9%	56.3%	78.3%	91.8%	47.2%	77.5%	84.8%	68.7%	65.7%
COC(=O)/C(CCC=C(C)C)=C1\[C@@H](OC(C)=O)C[C@@]2(C)[C@H]1C[C@@H](O)[C@H]1[C@@]3(C)CC[C@H](NCc4ccccc4)[C@@H](C)[C@@H]3CC[C@@]12C	81.4%	91.5%	84%	45.1%	48.8%	80%	59%	55.4%	50%	74.8%	11%	68%	63.6%	49.6%	64.1%	85.7%	70%	75.4%	49.8%	31%
COC(=O)C1=C(C)NC(C)=C(C(=O)OC)C(N2C(=O)CCC2=O)C1 (stereo not given)	96.8%	91.2%	109%	101%	101%	7.93% (active)	77.6%	99.2%	114%	90.1%	35.8%	80.8%	95.8%	104%	93.9%	118%	103%	66.5%	85%	78.4%
